Molecules are shown by their SMILES. The list shows a part of the results. Entries that show only a call come without a potency. Records with an inconclusive call do not appear. Active and inactive are the calls of the source. Calls follow the shape of the dose curve; as a rule, active = well fitted inhibition curve with a large enough effect; inconclusive = small, poorly fitted or top-dose-only effect; inactive = no such curve, though single readings can be large or run the other way.

Chain of Glutathione-independent formaldehyde dehydrogenase (Pseudomonas putida) (P46154 whole entry, looked up): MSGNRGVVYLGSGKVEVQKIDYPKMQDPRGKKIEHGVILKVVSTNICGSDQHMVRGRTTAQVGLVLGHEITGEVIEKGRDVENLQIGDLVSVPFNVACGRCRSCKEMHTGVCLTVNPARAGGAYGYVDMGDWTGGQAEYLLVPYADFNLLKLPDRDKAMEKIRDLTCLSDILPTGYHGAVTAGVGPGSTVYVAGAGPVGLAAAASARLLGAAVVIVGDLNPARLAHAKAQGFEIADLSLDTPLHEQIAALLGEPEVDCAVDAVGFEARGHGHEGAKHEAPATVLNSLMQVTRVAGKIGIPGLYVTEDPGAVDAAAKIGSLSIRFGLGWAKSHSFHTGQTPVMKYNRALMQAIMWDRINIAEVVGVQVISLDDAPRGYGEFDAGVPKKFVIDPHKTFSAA

This experiment deals with Glutathione-independent formaldehyde dehydrogenase (Pseudomonas putida) (UniProt P46154). As to the kind of experiment: Counterscreen for JMJD2E Inhibitors: qHTS Assay for Inhibitors of Formaldehyde Dehydrogenase (FDH). To be noted: FDH enzyme assay, NADH fluorescence kinetic; series mostly up to 56.7 µM. As to the method:
This assay is a counterscreen for a related assay for inhibitors of JMJD2E. See AID 2147 for details. The JMJD2E assay utilized an FDH-coupled protocol. To screen for false positive results in the primary assay due to inhibition of the formaldehyde dehydrogenase coupled enzyme, an FDH-only assay was run using FDH as the enzyme (0.000025 U/uL final concentration) and 10 uM formaldehyde and 0.25 mM NAD+ as the substrate, and following the same fluidic protocol as described in AID 2147 for the coupled HTS assay. Actives in this assay are likely false positives of the primary HTS.
Assay is initiated by dispensing 3 uL of enzyme solution (4/3x final concentration) into a 1,536-well assay plate using a nanoliter solenoid-based dispenser (Beckman-Coulter, Fullerton, CA). After pintool transfer of compound solution, the assay plate is incubated at room temperature for 10 minutes, followed by a 1 uL addition of 4x substrate solution to initiate the reaction (final assay volume of 4 uL). The plate is then manually transferred into the ViewLux reader for kinetic measurements.
For orientation: A counterscreen serves to expose hits that act by an unwanted route or on another target.
In the case of `Oc1cccc2cc(-c3ccncc3)cnc12`, the Potency result is “inactive”.
Take `Nc1ccc(Nc2cc(O)c3ncccc3c2)cc1`: the Potency result is “inactive”.
To `Oc1ccc(/C=C/c2c(F)cccc2F)c2cccnc12` belongs “inactive”.
With `COc1ccc(Cl)cc1CSc1ncn[nH]1` the figure was 316 nM (active).
As to `O=C1CC(Sc2ncn[nH]2)C(=O)N1c1ccccc1` (configuration not stated), the Potency is 316 nM (active).
To `Oc1c(CN2CCCC2)cc(COCc2ccccc2)c2cccnc12` belongs “inactive”; to `Cc1ccc(N2C(=O)CC(Sc3ncn[nH]3)C2=O)cc1` (configuration not stated), 316 nM (active).
